Measurements reported in PubChem BioAssay AID590 (National Center for Advancing Translational Sciences (NCATS), 2007).
The whole screen tested about 59,000 compounds, of which about 6,500 (11%) were called active. Not shown: some 15% with an inconclusive outcome. This is one part of a sample in which actives are shown more often than they occur. Cut-off read from the data, not from the text of the source: active = max dye-equivalent concentration above about 10 nM; inconclusive = mostly about 1.1 nM to 9.6 nM; inactive = weaker than that.

assay: qHTS Assay for Spectroscopic Profiling in A350 Spectral Region; details: Compound autofluorescence, 340/450 nm, Alexa 350 dye-equivalents; active compounds read high

SMILES	max dye-equivalent concentration
Nc1nc(N)c2[nH]c(CNc3ccc(C(=O)O)cc3)nc2n1	inactive
Cn1c2ccccc2c2c(C(=O)N3CCN(c4ccc(F)cc4)CC3)cn(C3CCCC3)c(=O)c21	13 nM (active)
COc1ccc(OC)c(NC(=O)CSc2nc3cccnc3n2C)c1	inactive
O=C1CSC(=O)N1CCOCCN1C(=O)CSC1=O	inactive
CCOC(=O)c1c(C)n(C)c2ccc(OC)c(NC(=O)CN3CCC4(CC3)OCCO4)c12	inactive
CCOC(=O)c1csc(NC(=O)c2ccc(S(=O)(=O)N3CCCC3)cc2)n1	inactive
COc1ccc(N2CCN(C(c3cc4ccc(C)cc4[nH]c3=O)c3nnnn3C3CCCC3)CC2)cc1 (stereo unspecified)	inactive
Oc1cc2c(cc1O)CN(C(=S)NCCc1ccc(Cl)cc1)CCC2	inactive
COCCCNC(=O)CCc1nc2cccnc2n1Cc1ccc(OC)cc1	inactive
Cc1cccc2cc(C#N)c(N3CCCC3)nc12	37 nM (active)
CCC[C@H]1C(=O)N2C(N(C)C)=Nc3ccc(C)cc3N2C1=O	inactive
N=c1n(Cc2ccc(Cl)cc2)c2ccccc2n1CC(O)c1ccco1 (stereo unspecified)	11 nM (active)
COCCn1c(=O)c(-c2cccs2)nc2cnc(N3CCN(C)CC3)nc21	17 nM (active)
Cc1ccn2cc(C(=O)NC3CCN(Cc4ccccc4)CC3)nc2c1	inactive
CCCn1c(O)c(CN2CCCC(C)C2)c(C)c(C#N)c1=O (stereo unspecified)	19 nM (active)
O=C(O)CCN1C(=O)CC2(CCCCC2)C1=O	inactive
COc1ccc(OC)c([C@H](O)CNC(=O)CN)c1	inactive
CCC1SC2=NCCN2C1(O)c1ccc(Cl)cc1 (stereo unspecified)	inactive
CCc1ccc(NC(=O)CSc2nc3ccccc3c(=O)n2CCN2CCOCC2)cc1	inactive
Cc1cc(Cl)c(S(=O)(=O)NCC2CCCO2)cc1OCC(N)=O (stereo unspecified)	inactive
CC(C)N(C(=O)COC(=O)c1ccccc1C(=O)N1CCN(c2ccc(F)cc2)CC1)C(C)C	inactive
CN1C(C)(C)CC(NC(=O)CCC(=O)NC2CC(C)(C)N(C)C(C)(C)C2)CC1(C)C	inactive
Cc1cc(N2CCN(Cc3ccc4c(c3)OCO4)CC2)n2ncnc2n1	inactive
O=C(CCCN1C(=O)CCC1=O)Nc1ccc(Cl)c(C(F)(F)F)c1	inactive

SMILES	max dye-equivalent concentration
O=C1CC(c2cccc(Br)c2)C2=C(CCCC2=O)N1 (stereo unspecified)	44 nM (active)
Cc1ccc(S(=O)(=O)N2CCC(C(=O)N[C@@H](C)C(=O)NCc3ccccc3)CC2)cc1	inactive
COC(=O)C1=C(C)NC(=O)NC1/C=C/c1ccccc1 (stereo unspecified)	inactive
CCc1nnc(NC(=O)CSc2nnc(COc3ccc(C#N)cc3)n2-c2ccccc2)s1	inactive
COc1ccc(S(=O)(=O)NC(CC(=O)NCc2ccccc2OC)c2ccco2)cc1 (stereo unspecified)	inactive
COc1cc(-c2nnc(Cn3cc(C(F)(F)F)ccc3=O)o2)cc(OC)c1OC	inactive
N#CC1=C(N)C(C#N)(C#N)[C@H](c2ccsc2)[C@H]2COCC=C12	17 nM (active)
COc1ccc(-c2cc(C(F)(F)F)nc(SCCC(=O)NCc3ccco3)n2)cc1	inactive
CCOC(=O)c1c(NC(=O)CCC(=O)NCc2ccco2)sc2c1CCCC2	inactive
CCCS(=O)(=O)N1CCN(C(=O)c2cccs2)CC1	inactive
Cn1c(/C(C#N)=C2/CCCCCN2)nc2ccccc21	23 nM (active)
COc1cc(C(=O)N(Cc2ccc(N(C)C)cc2)C2CCS(=O)(=O)C2)cc(OC)c1OC (stereo unspecified)	inactive
CC1CCCC(NC(=O)CN2CCN(Cc3ccc(Cl)cc3)C2=O)C1C (stereo unspecified)	inactive
Cc1cc(C)nc(NC(=O)C(C)N2C(=O)c3ccccc3C2=O)n1 (stereo unspecified)	inactive
CC(C)c1nc2oc3c(N4CCN(C)CC4)ncnc3c2c2c1CCC2	inactive
COc1ccc2[nH]c3cc4c(=O)c5cc(OC)ccc5[nH]c4cc3c(=O)c2c1	inactive
Cc1cc(=O)[nH]c(SCC(N)=O)c1C#N	inactive
O=C(OCCN1CCOCC1)C1(c2ccccc2)CCCCC1	inactive
CN(C)/C=C/c1c(C#N)c(=O)ncn1Cc1ccccc1	inactive
Cc1nc2ccccc2c(=O)n1CCCn1ccnc1	inactive
CCOc1ccc2[nH]c(=O)c(C(c3nnnn3CCOC)N3CCOCC3)cc2c1 (stereo unspecified)	690 nM (active)
Cc1ccc2c(CSc3nncs3)cc(=O)oc2c1	inactive
CCOc1ccc(CN(Cc2ccco2)C(c2cccs2)c2nnnn2C(C)(C)C)cc1 (stereo unspecified)	inactive
Cc1ccc(Oc2nc3ccccc3n3c(C)nnc23)cc1	inactive

SMILES	max dye-equivalent concentration
O=c1c(CCc2ccccc2)nc2cncnc2n1C1CC1	inactive
CCOC(=O)c1[nH]c2ccc(OC)cc2c1NC(=O)N1CCOCC1	44 nM (active)
Cc1cc(O)ccc1-c1cnc2ccccc2n1	inactive
O=C(Nc1ccccc1F)c1cc(S(=O)(=O)N2CCCCC2)cs1	inactive
CC(=O)N1CCC2(CCCN(Cc3ccc(C#N)cc3)C2)CC1	inactive
O=C(c1cnccn1)N1CCC2(CCCN(Cc3ccccc3)C2)CC1	inactive
COc1ccccc1NC(=O)C1=C(C)Nc2nnnn2C1c1cccc(Br)c1 (stereo unspecified)	inactive
CCOC(=O)c1c(NC(=O)c2cccs2)sc(C)c1C	180 nM (active)
Cc1ccsc1C(C(=O)NC1CCCCC1)N(C(=O)Cc1cccs1)C1CC1 (stereo unspecified)	inactive
O=C(NCc1ccco1)c1cc(-c2cccnc2)nc2ccc(Cl)cc12	inactive
CCC1=C(C(=O)OC)C(c2cc(OC)ccc2OC)C(C#N)=C(N)O1 (stereo unspecified)	inactive
O=C(O)Cc1ccc(NC(=O)c2cccs2)cc1	inactive
CC1CCc2c(sc(NC(=O)c3ccc(Cn4cc(Br)cn4)o3)c2C(N)=O)C1 (stereo unspecified)	110 nM (active)
COc1ccccc1NC(=O)CSc1nnc(Cn2nnc(-c3ccccc3)n2)n1-c1ccccc1	inactive
COc1ccc(N(C(=O)c2cccnc2)S(=O)(=O)c2ccc3c(c2)n(C)c(=O)n3C)cc1	inactive
COCCCn1c(CCC(=O)O)ccc1-c1ccc(F)cc1	1500 nM (active)
O=C(COc1ccc(F)cc1)N(CC1=CCS(=O)(=O)C1)c1ccccc1	inactive
Cc1ccc(-n2c(SCC(=O)Nc3ccc4c(c3)OCO4)nnc2-c2ccoc2C)cc1	inactive
COc1ccccc1Cn1c(=S)[nH]c2cc(C(=O)N3CCN(C)CC3)ccc2c1=O	inactive
Cc1c(C(=O)N2CCOCC2)[nH]c2ccc(OCc3ccccc3)cc12	inactive
O=C1c2oc3ccc(Br)cc3c(=O)c2C(c2cccc(F)c2)N1CCO (stereo unspecified)	inactive
CCOc1ccc(NS(=O)(=O)c2ccc(OCC(=O)NCCCOC)cc2)cc1	inactive
CCOc1ccccc1Nc1nnc(SCC(=O)Nc2cc(C)on2)s1	inactive
